In PubChem BioAssay:
Activity calls are given as the source filed them.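 Rule for the calls: active = inhibition at or above 50% relative to wild type and mutant plate controls; inactive = inhibition below 50%.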

test: inhibitors of Chlamydomonas gravitaxis, primary screen, whole organism, Chlamydomonas reinhardtii, WT vs cilia-less mutant, absorbance, 96-well (AID 463189); conditions: OD600 absorbance, 2 days, at 10 µM, active compounds read high;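 note: 0% = wild type cc124 cells in DMSO and 100% = ciliumless bld1 mutant cells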

Which inhibition does the source give for `NC[C@H](O)c1ccc(O)c(O)c1` here?
Its inhibition is 6.74% (inactive).

Which inhibition does the source give for `COc1ccc(NC(=O)/C=C/c2ccc(Cl)cc2)cc1` here?
Its inhibition is 6.25% (inactive).

Which inhibition does the source give for `CC(C)C[C@H](NC(=O)[C@@H](O)[C@H](N)Cc1ccccc1)C(=O)O` here?
Its inhibition is 3.44% (inactive).

For `NC(N)=NC(=O)Cc1c(Cl)cccc1Cl`, which inhibition is on record?
The inhibition was 4.12% (inactive).

With `CC1(C)CCC=[N+]1[O-]` as the compound, how does the inhibition read?
The inhibition was 0.394% (inactive).

Which inhibition does the source give for `C[C@@H](NC(=O)/C(C#N)=C/c1ccc(O)c(O)c1)c1ccccc1` here?
Its inhibition is 4.46% (inactive).

For `CCOC(=O)C12CC1/C(=N/O)c1ccccc1O2` (stereo not given), which inhibition is on record?
Its inhibition is 6.31% (inactive).

With `CC[C@H](NC(=O)c1c(C)c(-c2ccccc2)nc2ccccc12)c1ccccc1` as the compound, how does the inhibition read?
The inhibition was 9.84% (inactive).

Which inhibition does the source give for `CCCCOc1cc(CC2CNC(=O)N2)ccc1OC` (stereo not given) here?
The inhibition was 2.83% (inactive).

For `CC(C)C[C@H]1C(=O)N2CCC[C@H]2[C@]2(O)O[C@](NC(=O)[C@@H]3C=C4c5cccc6[nH]c(Br)c(c56)C[C@H]4N(C)C3)(C(C)C)C(=O)N12`, which inhibition is on record?
Its inhibition is 9.22% (inactive).

For `NC(N)=N[C@@H](CCC(=O)O)C(=O)O`, which inhibition is on record?
Its inhibition is 2.13% (inactive).

Which inhibition does the source give for `NC(=O)C(=O)O` here?
The inhibition was 0.681% (inactive).

For `NC(N)=NCc1cccc(I)c1`, which inhibition is on record?
Its inhibition is 4.17% (inactive).

For `NC(=S)c1ccc[n+]([C@@H]2O[C@@H](COP(=O)([O-])OP(=O)(O)OC[C@H]3O[C@@H](n4cnc5c(N)ncnc54)C(OP(=O)(O)O)[C@H]3O)C(O)C2O)c1` (stereo not given in full), which inhibition is on record?
The inhibition was 6.21% (inactive).

With `O=C(/C=C/c1ccc(O)c(O)c1)OCCc1ccccc1` as the compound, how does the inhibition read?
Its inhibition is 1.6% (inactive).

Which inhibition does the source give for `N.N.O=C(O)C1(C(=O)O)CCC1.[Pt+2]` here?
Its inhibition is 3.35% (inactive).

With `COc1ccc(CCCOc2cc(CCn3ccnc3)ccc2OC)cc1` as the compound, how does the inhibition read?
Its inhibition is 1.24% (inactive).

Which inhibition does the source give for `[N-]=[N+]=Nc1ccc(C(=O)CSC[C@H](NC(=O)CC[C@H](N)C(=O)O)C(=O)NCC(=O)O)cc1` here?
Its inhibition is -0.598% (inactive).

Which inhibition does the source give for `N=C(N)SCCc1cnc[nH]1` here?
The inhibition was 2% (inactive).

Which inhibition does the source give for `CC[C@@H]1Cc2cc(O)ccc2C2=C1c1ccc(O)cc1C[C@H]2CC` here?
Its inhibition is 0.094% (inactive).

Which inhibition does the source give for `Cc1cccc(C#Cc2ccccc2)n1` here?
The inhibition was 8.4% (inactive).

For `CSc1ccc2c(c1)C(N1CCN(C)CC1)Cc1ccccc1S2` (stereo not given), which inhibition is on record?
Its inhibition is 0.427% (inactive).

Which inhibition does the source give for `CN1C2CCC1CC(NC(=O)c1nn(C)c3ccccc13)C2` (stereo not given) here?
The inhibition was 10.7% (inactive).

Which inhibition does the source give for `C[C@@]1(C2CCCC2)Cc2cc(OCC(=O)O)c(Cl)c(Cl)c2C1=O` here?
Its inhibition is 5.71% (inactive).

Which inhibition does the source give for `CCCCC#Cc1nc(N)c2ncn([C@@H]3O[C@H](C(=O)NCC)[C@@H](O)[C@H]3O)c2n1` here?
Its inhibition is -3.94% (inactive).

With `CCN1CCc2nc(N)oc2CC1` as the compound, how does the inhibition read?
Its inhibition is 6.74% (inactive).

For `COC(=O)c1c(-c2cc(OC)c(OC)c(OC)c2)c2ccnc(OCc3ncccn3)c2c(=O)n1Cc1ccnc(C)c1`, which inhibition is on record?
The inhibition was -6.21% (inactive).

With `O=C1OC(=O)C2C3CCC(O3)C12` (stereo not given) as the compound, how does the inhibition read?
The inhibition was 2.39% (inactive).

With `Nc1nc(Nc2ccccc2)nc2c1ncn2[C@@H]1O[C@H](CO)[C@H](O)C1O` (stereo not given in full) as the compound, how does the inhibition read?
Its inhibition is -1.98% (inactive).

Which inhibition does the source give for `Cc1nc2c([nH]1)c(=O)n(C)c(=O)n2Cc1ccco1` here?
The inhibition was 0.516% (inactive).

With `CC(C)(C)NCC(O)COc1nsnc1N1CCOCC1` (stereo not given) as the compound, how does the inhibition read?
Its inhibition is -8.84% (inactive).

For `Cc1ccccc1CNc1ncnc2c1ncn2C1OC(CO)C(O)C1O` (stereo not given), which inhibition is on record?
Its inhibition is -2.9% (inactive).

For `CC(N)(Cc1ccc(O)cc1)C(=O)O` (stereo not given), which inhibition is on record?
The inhibition was 1.6% (inactive).

For `NCCCS(=O)(=O)O`, which inhibition is on record?
Its inhibition is -4.87% (inactive).

With `O=[N+]([O-])c1cccc2c(Br)[nH]nc12` as the compound, how does the inhibition read?
Its inhibition is 136% (active).

For `CN(C)C(=O)C(CCN1CCC(O)(c2ccc(Cl)cc2)CC1)(c1ccccc1)c1ccccc1`, which inhibition is on record?
Its inhibition is -2.62% (inactive).

With `O=C(O)c1cc2cc(Cc3cccnc3)ccc2o1` as the compound, how does the inhibition read?
The inhibition was -4.17% (inactive).

For `NCCCCN`, which inhibition is on record?
Its inhibition is -2.36% (inactive).

With `Nc1c2c(nc3ccccc13)CCCC2O` (stereo not given) as the compound, how does the inhibition read?
The inhibition was 2% (inactive).

With `NO` as the compound, how does the inhibition read?
The inhibition was -14.1% (inactive).
